# How the values were obtained:
# Experiment in all cases: PBM binding z-score (relative to random genomic background probes); higher = stronger binding; sequences stand for … in GC…GCGATTGACAGCGTAGAATGAAGG
# [1] = system: RARb homodimer (NR concentration 270 nM)
# Procedure, shortened: (§1)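 Custom Agilent 4×180K protein-binding microarrays carried double-stranded probes, each with a 34-nt variable region. These regions held direct-repeat seeds, single-nucleotide variants, half-site ablations and random human genomic background sequences. Ligand-free nuclear receptor dimers were incubated on the arrays for 1 h, antibodies against each partner (one per run) detected binding, and scanned fluorescence was regression-normalized. Binding z-scores take the random background probes as reference.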
# [2] = system: RARg:RXRa (NR concentration 270 nM, RXRa partner concentration 90 nM)
# Procedure, shortened: as §1
# [3] = system: RARg homodimer (NR concentration 270 nM)
# Procedure, shortened: as §1
# [4] = system: RXRa DBDmut IVT, anti-RXR (DBD mutation: RXRa K156A/R161A, NR concentration 90 nM)
# Procedure, shortened: as §1
# [5] = system: RXRa homodimer (NR concentration 180 nM)
# Procedure, shortened: as §1
# [6] = system: THRa:RXRa (NR concentration 90 nM, RXRa partner concentration 90 nM)
# Procedure, shortened: as §1
# [7] = system: THRa homodimer (NR concentration 90 nM)
# Procedure, shortened: as §1
# [8] = system: VDR homodimer (NR concentration 270 nM)
# Procedure, shortened: as §1
sequence,measurement,setting,value
GGAACGAGTGCAAGTTGATAGCAGAGTTTGATGG,PBM binding z-score,[1],-0.0389
same,PBM binding z-score,[2],-0.00885
same,PBM binding z-score,[3],0.227
same,PBM binding z-score,[4],3.42
same,PBM binding z-score,[5],0.155
same,PBM binding z-score,[6],-0.241
same,PBM binding z-score,[7],-0.787
same,PBM binding z-score,[8],2.87
CTCGAAGGGTCGGTTGAGGTGAGTATACGGATAA,PBM binding z-score,[1],1.41
same,PBM binding z-score,[2],1.55
same,PBM binding z-score,[3],1.56
same,PBM binding z-score,[4],0.489
same,PBM binding z-score,[5],1.17
same,PBM binding z-score,[6],4.74
same,PBM binding z-score,[7],1.49
same,PBM binding z-score,[8],0.596
CCGACTGGGGCAAGGTTACCATTACGCACAGCCA,PBM binding z-score,[1],1.42
same,PBM binding z-score,[2],0.911
same,PBM binding z-score,[3],1.17
same,PBM binding z-score,[4],-0.427
same,PBM binding z-score,[5],1.03
same,PBM binding z-score,[6],1.09
same,PBM binding z-score,[7],0.435
same,PBM binding z-score,[8],0.338
TGAATGAGGTTACAAGATCAGGGAACGTTGCAAA,PBM binding z-score,[1],0.458
same,PBM binding z-score,[2],1.79
same,PBM binding z-score,[3],1.52
same,PBM binding z-score,[4],0.127
same,PBM binding z-score,[5],2.26
same,PBM binding z-score,[6],2.2
same,PBM binding z-score,[7],0.329
same,PBM binding z-score,[8],0.106
ATAACGAGGGCAATGAGTTGATAGCACGGGTGGC,PBM binding z-score,[1],0.877
same,PBM binding z-score,[2],1.46
same,PBM binding z-score,[3],1.73
same,PBM binding z-score,[4],1.84
same,PBM binding z-score,[5],1.07
same,PBM binding z-score,[6],0.969
same,PBM binding z-score,[7],-0.389
same,PBM binding z-score,[8],3.01
CCTAGTTGCTCAGGAGGTCACACACCGGATATGA,PBM binding z-score,[1],4.04
same,PBM binding z-score,[2],4.26
same,PBM binding z-score,[3],3.65
same,PBM binding z-score,[4],1.26
same,PBM binding z-score,[5],4.71
same,PBM binding z-score,[6],3.75
same,PBM binding z-score,[7],2.69
same,PBM binding z-score,[8],2.65
ACTCAGAGGACAAAGGTCAGAGCTACGCCAGTGA,PBM binding z-score,[1],4.56
same,PBM binding z-score,[2],6.51
same,PBM binding z-score,[3],5.89
same,PBM binding z-score,[4],1.84
same,PBM binding z-score,[5],6.06
same,PBM binding z-score,[6],3.44
same,PBM binding z-score,[7],0.705
same,PBM binding z-score,[8],1.43
GCTATTAGATGAAAGGGCAACCGAATGATTCTCG,PBM binding z-score,[1],1.76
same,PBM binding z-score,[2],0.991
same,PBM binding z-score,[3],1.24
same,PBM binding z-score,[4],0.654
same,PBM binding z-score,[5],1.17
same,PBM binding z-score,[6],0.435
same,PBM binding z-score,[7],-0.425
same,PBM binding z-score,[8],-0.071
